Experimental data: PubChem BioAssay (NCATS)
The source made the active and inactive calls. How the calls were made is not given here.

assay: Immunotoxin (HA22) sensitization/mitigation study. Vehicle arm (PBS) (AID 1159510); details: cancer cells viability with PBS vehicle (HA22 study); series mostly up to 46.1 µM
Potency means the concentration at half of the fitted maximal effect.

| SMILES | Potency |
| --- | --- |
| Cc1cccc(Nc2nc(N[C@@H]3CCCC[C@H]3N)ncc2C(N)=O)c1 | 18.7 µM (active) |
| O=C(c1ccc(Nc2nccc(-c3cc4ccccc4s3)n2)cc1)N1CCC(N2CCCC2)CC1 | 16.6 µM (active) |
| CCN(CCCO)CCCOc1ccc2c(Nc3cc(CC(=O)Nc4cccc(F)c4)[nH]n3)ncnc2c1 | 18.7 µM (active) |
| COc1ccccc1[C@H](c1cccc2ccccc12)[C@@](C)(C#N)C(=O)N1CCC(c2cccc(C(F)(F)F)c2)CC1 | inactive |
| CN(C)c1ccc(Nc2nc(N)n(C(=O)c3c(F)cccc3F)n2)cc1 | 20.9 µM (active) |
| CC(C)(C)c1cc(C(C)(C)C)c(NC(=O)c2c[nH]c3ccccc3c2=O)cc1O | 16.6 µM (active) |
| CN[C@@H](C)C(=O)N[C@H]1CCCC[C@H]2CC[C@@H](C(=O)N[C@@H](c3ccccc3)c3cn(CCCCc4ccc(CCCCn5cc([C@@H](NC(=O)[C@@H]6CC[C@@H]7CCCC[C@H](NC(=O)[C@H](C)NC)C(=O)N76)c6ccccc6)nn5)cc4)nn3)N2C1=O | inactive |
| Cc1nn(Cc2ccccc2Cl)c(C)c1CN(C)CC(O)COc1ccc(Cl)cc1 (configuration not stated) | 26.4 µM (active) |
| Cn1c(=O)c(F)c(Nc2ccc(I)cc2F)c2c(=O)n(C[C@@H](O)CO)cnc21 | 23.5 µM (active) |
| O=C(c1cc(Cc2n[nH]c(=O)c3ccccc23)ccc1F)N1CCN(C(=O)C2CC2)CC1 | 14.8 µM (active) |
| COc1cccc(OC)c1-c1cc(C(=O)NC2(C(=O)O)C3CC4CC(C3)CC2C4)nn1-c1ccnc2cc(Cl)ccc12 (configuration not stated) | 29.6 µM (active) |
| O=C(Nc1cccc(Cl)c1)Nc1ncc(CCNc2ncnc3ccsc23)s1 | 29.6 µM (active) |
| CC[C@@H]1C(=O)N(C)c2cnc(Nc3ccc(C(=O)NC4CCN(C)CC4)cc3OC)nc2N1C1CCCC1 | 0.0066 µM (active) |
| CCCCOCCOc1nc(-c2ccc(C(=O)O)c(F)c2)sc1C | 0.0017 µM [activator] (active) |
| O=C(O)c1ccc(-c2c[nH]c3ccc(-c4ccccc4)cc23)cc1C1CCCC1 | inactive |
| COc1cc2nccc(Oc3ccc(NC(=O)Nc4cc(C)on4)c(Cl)c3)c2cc1OC | 18.7 µM (active) |
| CC(=O)c1c(C)c2cnc(Nc3ccc(N4CCNCC4)cn3)nc2n(C2CCCC2)c1=O | 16.6 µM (active) |
